# Laboratory results reported in PubChem BioAssay (NCATS).
# Peptide text beside a SMILES is read from it.
# Test: qHTS profiling of the MIPE4 collection as inhibitors of Plasmodium falciparum (DD2) proliferation (Rep 2) (AID 743346)
# Details: P. falciparum Dd2 in erythrocytes, SYBR Green DNA, 72 h; at 9.64 µM (top of the series)
# From the text: Plasmodium falciparum is a virulent malarial parasite that kills 1-2 million people worldwide each year. Transmitted by mosquitoes, the sporozoite form of the parasite enters the blood stream to infect hepatocytes, where they become merozoites that infect red blood cells (erythrocytes). Within erythrocytes, merozoites begin a […] cycle of growth and division, after which the parasite is released to infect new red blood cells. Gametocytes, which form within erythrocytes as well, circulate in the bloodstream and are ingested by the mosquito, thereby completing the life cycle. To profile malarial isolates for differential chemical responses and to identify inhibitors of malarial growth, an assay that measures P. falciparum growth and replication within erythrocytes was employed. This assay uses a DNA binding fluorescent dye (SYBR Green) to detect parasite DNA following cell lysis. Because mature erythrocytes lack DNA, only Plasmodium-derived DNA is detected.
# The SYBR Green viability assay was adapted from a method described previously (Plouffe et al., 2008). For screening 3 ul culture medium was dispensed into 1536 well black clear bottom plates (Aurora Biotechnologies) using a Multidrop Combi (Thermo Fisher Scientific Inc.), 23 nL compounds in DMSO were added by a pin tool (Kalypsys), and 5 ul of erythrocytes infected with P. falciparum (0.3% parasitemia, 2.5% hematocrit final concentration) were added. The plates were incubated at 37 C in a humidified incubator in 5% CO2 for 72 h, and 2 ul lysis buffer (20 mM Tris HCl, 10 mM EDTA, 0.16% saponin, 1.6% triton X, 10X SYBR Green I supplied as 10,000X […] by Invitrogen) was added to each well. The plates were mixed for 25 sec with gentle shaking and incubated overnight at room temperature in the dark. The following morning, fluorescence intensity at 485(14) nm excitation and 535(25) nm emission wavelengths was measured on an EnVision (Perkin Elmer) plate reader. Plate reads were normalized relative to the control inhibitor (0.29 uM artemisinin) and vehicle (DMSO) wells present on each plate and then corrected by an algorithm using vehicle-only control plates at the beginning and end of the compound plate stack.
row,SMILES,"parasite growth, % of control (lower = inhibition) [%]"
1,CCCCN(CCCC)CCC(O)c1cc2c(Cl)cc(Cl)cc2c2cc(C(F)(F)F)ccc12 (stereo not given),11

# Same assay, conditions: P. falciparum Dd2 in erythrocytes, SYBR Green DNA, 72 h; at 28.5 µM
row,SMILES,"parasite growth, % of control (lower = inhibition) [%]"
1,CCCCN(CCCC)CCC(O)c1cc2c(Cl)cc(Cl)cc2c2cc(C(F)(F)F)ccc12 (stereo not given),10.3

# Same assay, conditions: P. falciparum Dd2 in erythrocytes, SYBR Green DNA, 72 h; at 28.5 µM unless noted
row,SMILES,"parasite growth, % of control (lower = inhibition)"
1,N[C@@H](Cc1cc(I)c(Oc2cc(I)c(O)c(I)c2)c(I)c1)C(=O)O,91.7%
2,C[Se]CCC(N)C(=O)O (stereo not given),135% [at 57.5 µM]
3,CC(C)Oc1ccc2c(=O)c(-c3ccccc3)coc2c1,60%
4,COC(=O)C1=C(C)NC(C)=C(C(=O)OC(C)C)C1c1cccc2nonc12 (stereo not given),120%
5,Oc1ccc2ccccc2c1SSc1c(O)ccc2ccccc12,30.4%
6,COc1cc2nc(N3CCN(C(=O)C4CCCO4)CC3)nc(N)c2cc1OC (stereo not given),46.2%
7,COC(=O)[C@H](Cc1ccccc1)NC(=O)[C@@H](N)CC(=O)O (H-Asp-Phe-OMe),118%
8,O=Nc1c(-c2c(O)[nH]c3cc(Br)ccc23)[nH]c2ccccc12,3.69%
9,CC(C)c1ccc2oc3nc(N)c(C(=O)O)cc3c(=O)c2c1,71.7%
10,O=P(O)(O)C(O)(Cn1ccnc1)P(=O)(O)O,94.2% [at 9.64 µM]
11,O=c1c(O)c(-c2ccc(O)cc2O)oc2cc(O)cc(O)c12,111%
12,CCOc1cc(CC(=O)N[C@@H](CC(C)C)c2ccccc2N2CCCCC2)ccc1C(=O)O,91.4%
13,Cc1cc(C2CCCCC2)n(O)c(=O)c1,17.5%
14,CC(C)[N+]1(C)[C@@H]2CC[C@H]1CC(OC(=O)C(CO)c1ccccc1)C2 (stereo not given in full),77.3%
15,Cc1cccc(-c2[nH]ncc2-c2ccc3ncccc3n2)n1,81.1%
16,Nc1ncn([C@H]2C[C@H](O)[C@@H](CO)O2)c(=O)n1,91.2%
17,O=C1c2ccccc2-c2n[nH]c3cccc1c23,87%
18,COc1cc(Nc2c(C#N)cnc3cc(OCCCN4CCN(C)CC4)c(OC)cc23)c(Cl)cc1Cl,14.7%
19,O=C(NOCC1CC1)c1ccc(F)c(F)c1Nc1ccc(I)cc1Cl,56.1%

row,SMILES,"parasite growth, % of control (lower = inhibition)"
1,O=C(O)c1cc(=O)c2c(OCC(O)COc3cccc4oc(C(=O)O)cc(=O)c34)cccc2o1,106%
2,CNC[C@@H](O)[C@@H](O)[C@H](O)[C@H](O)CO,82.7%
3,O=C(CS(=O)Cc1ccco1)NCC=CCOc1cc(CN2CCCCC2)ccn1 (stereo not given),53.3%
4,O=c1cc(N2CCOCC2)oc2c(-c3ccccc3)cccc12,78.4%
5,Cc1cc2cc3c(C)cc(=O)oc3c(C)c2o1,91.1%
6,Oc1ccc(OCc2ccccc2)cc1,83.5%
7,O=c1c(O)c(-c2cc(O)c(O)c(O)c2)oc2cc(O)cc(O)c12,111%
8,CC(C)C[C@H](NC(=O)[C@H](Cc1ccccc1)NC(=O)c1cnccn1)B(O)O,7.61%
9,CC[C@]1(O)C[C@H]2CN(CCc3c([nH]c4ccccc34)[C@@](C(=O)OC)(c3cc4c(cc3OC)N(C=O)[C@H]3[C@@](O)(C(=O)OC)[C@H](OC(C)=O)[C@]5(CC)C=CCN6CC[C@]43[C@@H]65)C2)C1,19.1%
10,COc1cc2c(N3CCN(C(=O)Nc4ccc(OC(C)C)cc4)CC3)ncnc2cc1OCCCN1CCCCC1,12%
11,CCOC(=O)C1=C(O)C(=O)N(Cc2ccccc2)C1,91%
12,CCC1=C(C)CN(C(=O)NCCc2ccc(S(=O)(=O)NC(=O)NC3CCC(C)CC3)cc2)C1=O (stereo not given),85.1%
13,Clc1ccc2c(N3CCN(CCCN4CCN(c5ccnc6cc(Cl)ccc56)CC4)CC3)ccnc2c1,21.1% [at 9.64 µM]
14,NNc1nncc2ccccc12,116%
15,Nc1cc(C(Cl)=C(Cl)Cl)c(S(N)(=O)=O)cc1S(N)(=O)=O,142%
16,CC(C)c1nc(CN(C)C(=O)N[C@H](C(=O)N[C@@H](Cc2ccccc2)C[C@H](O)[C@H](Cc2ccccc2)NC(=O)OCc2cncs2)C(C)C)cs1,41.9%
17,O=C(c1ccccc1)c1ccc2n1CCC2C(=O)O (stereo not given),121%
18,C[C@H](Cn1cnc2c(N)ncnc21)OCP(=O)(O)O,107%
19,Cc1ccc(C)c(OCCCC(C)(C)C(=O)O)c1,8.19%
